Test [1] in a line: NCI Yeast Anticancer Drug Screen. Data for the rad50 strain (AID 155).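 Further: 0% = growth of vehicle-only cultures of the same strain.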 Conditions: S. cerevisiae rad50 strain growth inhibition, hits give high values. The gist of the method: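 Growth of the mutant yeast was measured after compound exposure and referenced to vehicle-treated cultures.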
Test [2] can be described thus: NCI Yeast Anticancer Drug Screen. Data for the mec2-1 strain (AID 157). Conditions: S. cerevisiae mec2-1 strain, hits give high values. The gist of the method:
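Using mec2-1 yeast: add compound, measure growth, express inhibition versus vehicle-treated cultures.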

Test [3] is described as follows: NCI Yeast Anticancer Drug Screen. Data for the sgs1 mgt1 strain (AID 161).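 Further: 0% = growth of cultures given vehicle only.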 As to conditions: S. cerevisiae sgs1 mgt1 strain, hits give high values. The gist of the method:
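This yeast growth screen uses a strain with defined DNA-repair lesions; compound-treated growth is compared with vehicle-treated growth.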

A short description of test [4]: NCI Yeast Anticancer Drug Screen. Data for the cln2 rad14 strain (AID 165).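 Further: 0% = growth equal to vehicle treated cultures.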 As to conditions: S. cerevisiae cln2 rad14 strain, hits give high values. The gist of the method: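 Yeast strain cln2 rad14, bearing defects in cell cycle control and DNA repair, serves as the test system; values reflect growth inhibition compared with vehicle.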
A short description of test [5]: NCI Yeast Anticancer Drug Screen. Data for the bub3 strain (AID 167). Conditions: S. cerevisiae bub3 mutant strain, hits give high values. The gist of the method:
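Whole-cell yeast assay. The mutant strain was incubated with compounds, and growth inhibition was determined by comparison with vehicle-treated cells.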

The nature of test [6]: NCI Yeast Anticancer Drug Screen. Data for the mlh1 rad18 strain (AID 175). As to conditions: S. cerevisiae mlh1 rad18 strain growth inhibition, hits give high values. The gist of the method: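 Steps: expose repair-defective yeast to compound; measure growth; express inhibition against vehicle-treated controls.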
Where [7] appears, read: at 5.0 µM (retest, dose inferred, filed as 0.5).
Where [8] appears, read: at 50.0 µM (retest, dose inferred, filed as 5.0).

Molecules are shown by their SMILES. Compounds without any hit were thinned out: in the full panel of roughly 79,000, 15% have a hit. A number with no mark means an inactive call. The source made the active and inactive calls. No stated cut-off is given here; in the data, active means growth inhibition above about 70%; inactive means the rest.

`CCCCCCCN=C(N)c1ccc(C(=O)OC2CCCCC2)cc1`: the growth inhibition in test [1] (setting [7]) was -1%; in test [1] (setting [8]), 84% (active); in test [1] (at 50.0 µM), 96.8% (active); in test [2] (setting [7]), 17%; in test [2] (setting [8]) it was 89% (active); in test [2] (at 50.0 µM), 98% (active). Besides, the growth inhibition is 34% in test [3] (setting [7]); 98% (active) in test [3] (setting [8]); 99% (active) in test [3] (at 50.0 µM); 1% in test [4] (setting [7]); 70% (active) in test [4] (setting [8]); 96.4% (active) in test [4] (at 50.0 µM). For the same molecule, the growth inhibition in test [5] (setting [7]) was 1%; in test [5] (setting [8]) it was 73% (active); in test [5] (at 50.0 µM), 97.5% (active); in test [6] (setting [7]) it was 21%; in test [6] (setting [8]), 90% (active); in test [6] (at 50.0 µM) it was 99% (active).

For `CC1C(CCC(=O)O)OC2CC3C4CCC5CC(O)CCC5(C)C4CCC3(C)C21` (configuration not stated), the growth inhibition was 4% in test [1] (setting [7]); 56% in test [1] (setting [8]); 82.3% (active) in test [1] (at 50.0 µM); 7% in test [2] (setting [7]); 96% (active) in test [2] (setting [8]); 90% (active) in test [2] (at 50.0 µM). For the same molecule, the growth inhibition in test [3] (setting [7]) is 22%; in test [3] (setting [8]), 89% (active); in test [3] (at 50.0 µM), 95.5% (active); in test [4] (setting [7]), 8%; in test [4] (setting [8]) it was 90% (active); in test [4] (at 50.0 µM), 93.7% (active). Besides, the growth inhibition is 4% in test [5] (setting [7]); 66% in test [5] (setting [8]); 86.4% (active) in test [5] (at 50.0 µM); 16% in test [6] (setting [7]); 91% (active) in test [6] (setting [8]); 85.3% (active) in test [6] (at 50.0 µM).

With `COc1cc(NCC(C)(O)CN2CCC(C)CC2C)c2ncccc2c1` (configuration not stated), the growth inhibition in test [1] (setting [7]) was 14%; in test [1] (setting [8]), 57%; in test [1] (at 50.0 µM) it was 83.2% (active); in test [2] (setting [7]), 14%; in test [2] (setting [8]) it was 47%; in test [2] (at 50.0 µM), 50.1%. For the same molecule, the growth inhibition in test [3] (setting [7]) is 20%; in test [3] (setting [8]), 61%; in test [3] (at 50.0 µM), 77% (active); in test [4] (setting [7]), 13%; in test [4] (setting [8]), 52%; in test [4] (at 50.0 µM), 79.4% (active). The growth inhibition in test [5] (setting [7]) is 7%; in test [5] (setting [8]) it was 54%; in test [5] (at 50.0 µM), 80.7% (active); in test [6] (setting [7]) it was 0%; in test [6] (setting [8]), 58%; in test [6] (at 50.0 µM), 83.7% (active).

As for `COc1cccc(C2c3cc4c(cc3OC(NNc3ccccc3)C2C)OCO4)c1OC` (configuration not stated), the growth inhibition was 14% in test [1] (setting [7]); 94% (active) in test [1] (setting [8]); 73.2% (active) in test [1] (at 50.0 µM); 3% in test [2] (setting [7]); 94% (active) in test [2] (setting [8]); 44.7% in test [2] (at 50.0 µM). Moreover, the growth inhibition in test [3] (setting [7]) was 9%; in test [3] (setting [8]) it was 86% (active); in test [3] (at 50.0 µM), 44%; in test [4] (setting [7]), 11%; in test [4] (setting [8]) it was 90% (active); in test [4] (at 50.0 µM) it was 27.1%. In addition, the growth inhibition in test [5] (setting [7]) was 4%; in test [5] (setting [8]) it was 94% (active); in test [5] (at 50.0 µM) it was 34.2%; in test [6] (setting [7]) it was 24%; in test [6] (setting [8]), 93% (active); in test [6] (at 50.0 µM) it was 56.4%.

Consider `O=C1c2cccc3cc4ccccc4c(c23)C(=O)N1CCCNCCNCCCN1C(=O)c2cccc3cc4ccccc4c(c23)C1=O`, for which the growth inhibition in test [1] (setting [7]) was 94% (active); in test [1] (setting [8]), 98% (active); in test [1] (at 50.0 µM) it was 90.1% (active); in test [2] (setting [7]), 96% (active); in test [2] (setting [8]), 98% (active); in test [2] (at 50.0 µM), 85.2% (active). Moreover, the growth inhibition in test [3] (setting [7]) is 96% (active); in test [3] (setting [8]), 98% (active); in test [3] (at 50.0 µM) it was 86.5% (active); in test [4] (setting [7]), 83% (active); in test [4] (setting [8]), 98% (active); in test [4] (at 50.0 µM), 88% (active). The growth inhibition in test [5] (setting [7]) was 98% (active); in test [5] (setting [8]) it was 98% (active); in test [5] (at 50.0 µM), 87.8% (active); in test [6] (setting [7]) it was 94% (active); in test [6] (setting [8]), 97% (active); in test [6] (at 50.0 µM) it was 91% (active).

`O=C1CCCCC1=C(I)I`: the growth inhibition is 18% in test [1] (setting [7]); 18% in test [1] (setting [8]); 56.2% in test [1] (at 50.0 µM); 18% in test [2] (setting [7]); 18% in test [2] (setting [8]); 66.5% in test [2] (at 50.0 µM). For the same molecule, the growth inhibition is 13% in test [3] (setting [7]); 13% in test [3] (setting [8]); 68.8% in test [3] (at 50.0 µM); -4% in test [4] (setting [7]); -4% in test [4] (setting [8]); 39.8% in test [4] (at 50.0 µM). The growth inhibition in test [5] (setting [7]) was 2%; in test [5] (setting [8]), 2%; in test [5] (at 50.0 µM), 74.4% (active); in test [6] (setting [7]), 12%; in test [6] (setting [8]), 12%; in test [6] (at 50.0 µM), 72.2% (active).

On to `N#Cc1ncc(Cl)cc1[N+](=O)[O-]`, for which the growth inhibition in test [1] (setting [7]) is 93% (active); in test [1] (setting [8]), 98% (active); in test [1] (at 50.0 µM) it was 99.5% (active); in test [2] (setting [7]), 80% (active); in test [2] (setting [8]) it was 99% (active); in test [2] (at 50.0 µM), 99.7% (active). For the same molecule, the growth inhibition in test [3] (setting [7]) was 93% (active); in test [3] (setting [8]), 99% (active); in test [3] (at 50.0 µM), 99.5% (active); in test [4] (setting [7]), 59%; in test [4] (setting [8]), 98% (active); in test [4] (at 50.0 µM), 99.2% (active). The growth inhibition in test [5] (setting [7]) is 70% (active); in test [5] (setting [8]) it was 98% (active); in test [5] (at 50.0 µM), 99.6% (active); in test [6] (setting [7]), 75% (active); in test [6] (setting [8]), 98% (active); in test [6] (at 50.0 µM), 99.5% (active).

For `COc1ccc(/C(Cl)=C(/c2ccc(O)cc2)c2ccc(OCCN(C)C)cc2)cc1`, the growth inhibition in test [1] (setting [7]) was 40%; in test [1] (setting [8]), 40%; in test [1] (at 50.0 µM) it was 91.8% (active); in test [2] (setting [7]), 32%; in test [2] (setting [8]) it was 32%; in test [2] (at 50.0 µM), 87.7% (active). Further, the growth inhibition in test [3] (setting [7]) is 42%; in test [3] (setting [8]), 42%; in test [3] (at 50.0 µM), 92.3% (active); in test [4] (setting [7]), 34%; in test [4] (setting [8]) it was 34%; in test [4] (at 50.0 µM), 89.3% (active). Further, the growth inhibition is 26% in test [5] (setting [7]); 26% in test [5] (setting [8]); 88.6% (active) in test [5] (at 50.0 µM); 27% in test [6] (setting [7]); 27% in test [6] (setting [8]); 88.8% (active) in test [6] (at 50.0 µM).

For the molecule `C=C(Br)CN(C)CC(=C)Br`, the growth inhibition in test [1] (setting [7]) is 0%; in test [1] (setting [8]) it was 40%; in test [1] (at 50.0 µM) it was 82% (active); in test [2] (setting [7]) it was 7%; in test [2] (setting [8]), -19%; in test [2] (at 50.0 µM), -17.1%. Also, the growth inhibition was 4% in test [3] (setting [7]); -10% in test [3] (setting [8]); 22.2% in test [3] (at 50.0 µM); -15% in test [4] (setting [7]); -50% in test [4] (setting [8]); 0.15% in test [4] (at 50.0 µM). Further, the growth inhibition is -2% in test [5] (setting [7]); 5% in test [5] (setting [8]); -15% in test [5] (at 50.0 µM); -6% in test [6] (setting [7]); 25% in test [6] (setting [8]); 62.5% in test [6] (at 50.0 µM).

These data come from PubChem BioAssay (NCI).
